HPGD block = blocks human HPGD enzyme activity | purified HPGD, NADH fluorescence kinetic, PGE2 substrate | 150,000 compounds, 4.3% hits | Potency, µM, usual class: inhibitors | P15428
Target sequence (P15428 whole entry, looked up): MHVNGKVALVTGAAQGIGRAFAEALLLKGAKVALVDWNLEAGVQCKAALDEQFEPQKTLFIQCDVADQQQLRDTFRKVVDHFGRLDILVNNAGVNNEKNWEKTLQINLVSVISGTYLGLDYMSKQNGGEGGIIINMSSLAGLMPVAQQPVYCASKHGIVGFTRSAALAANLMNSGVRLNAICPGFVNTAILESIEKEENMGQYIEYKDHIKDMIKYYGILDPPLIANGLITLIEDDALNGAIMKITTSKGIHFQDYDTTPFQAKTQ
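NADH formation kinetics: reaction with 30 uM PGE2 and 1 mM NAD+ (final), 20 nM enzyme, Tris-HCl pH 8 with Tween 20, after 15 min compound preincubation at room temperature. Fluorescence change, last versus first of five reads.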
PNC inhibitor = perinucleolar compartment assembly inhibition; PC3M PTB-GFP, PNC prevalence imaging, 16 h; hits give low values; activity change (PNC), negative = inhibition, % at 10 µM; 140,000 compounds, 3.1% hits;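 active = readout at or below -70, meaning at least 70% loss of cells showing the perinucleolar compartment, a nuclear body marking cancer cells; inconclusive = readout between -30 and a set limit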
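PC3M cells stably expressing PTB-GFP, 750–1000 cells/well, treated 16 h at 37 °C with compound (23 nl of library stock), in duplicate. After paraformaldehyde fixation and Hoechst stain, imaged at 20x; PNC prevalence scored by image analysis.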
ALDH1A1 block = blocks purified human ALDH1A1 activity; P00352; Purified ALDH1A1, NADH fluorescence, propionaldehyde substrate; Potency, µM (titrated, usually from 75.3 µM), actives largely listed as inhibitors; 220,000 compounds, 7.3% hits
Hits are given with their value; i = inactive; ? = inconclusive; nt = no result shown; [ ] = remark or other dose. This is a sample that favours compounds with a hit; in the whole collection about 11% have one here. Unless noted, calls follow the shape of the dose curve; as a rule, active = well fitted inhibition curve with a large enough effect (not every such curve was filed as active); inconclusive = small, poorly fitted or top-dose-only effect, or another doubt; inactive = no such curve, though single readings can be large or run the other way.

SMILES | HPGD block | PNC inhibitor | ALDH1A1 block
CCc1nnc(NC(=O)CSc2nnc(-c3ccc(NS(=O)(=O)c4ccccc4)cc3)o2)s1 | 14µM | i | i
CCCCNC(=O)c1onc(CCl)c1C(=O)OC | i | ? | 14µM
O=C(COC(=O)C1CC(=O)N(Cc2ccco2)C1)c1ccc(OC(=O)c2ccccc2)cc1 (stereo unspecified) | 28.2µM | i | 14.1µM
CC[C@H](C)[C@H](NC(N)=O)C(=O)NCCc1ccc(Cl)cc1Cl | nt | nt | i
O=C(CCSCCC(=O)Nc1ccccc1F)Nc1ccccc1F | i | i | ?
O=C(Cc1c2ccccc2nc2ccccc12)c1ccccc1 | i | i | i
Cc1cccc(NC(=O)CC2SC(=O)N(c3ccccc3)C2=O)c1 (stereo unspecified) | i | i | 10µM
CC(O)C(NC=C1C(=O)OC(C)(C)OC1=O)C(=O)O (stereo unspecified) | nt | nt | i
O=C(Oc1oc(-c2ccco2)nc1C=Nc1ccccc1)c1ccoc1 | 5µM | ? | ?
O=C(Nc1ccc2c(c1)OCO2)c1ccc(Cl)s1 | 16µM | i | ?
CCC(C)NC(=O)c1ccccc1NC(=O)c1ccc(CSc2ccccc2)cc1 (stereo unspecified) | i | i | i
COc1ccc(Nc2nc(Nc3ccc(OC)cc3)nc(-n3[nH]c(=O)c(C)c3C)n2)cc1 | i | i | 25µM
COc1ccc(/C=N/NC(=O)C2C(C=C(Cl)Cl)C2(C)C)c(OC)c1 (stereo unspecified) | nt | nt | i
COCCn1cc(C(=O)c2ccccc2OCC(=O)Nc2cc(C)on2)cc(C#N)c1=O | i | ? | i
COc1cccc(C2(c3cccc(OC)c3)CC2C(=O)Nc2ccccc2Cl)c1 (stereo unspecified) | i | -82 | i
COc1ccc(NC(=O)CNC(=O)c2cccs2)cc1Cl | nt | nt | i
CCCc1cc(=O)[nH]c(SCc2cccnc2)n1 | 20µM | i | i
CCOC(=O)CSc1n[nH]c(NC(=O)CC)n1 | nt | nt | i
CC(=O)c1ccc(N2C(=O)NC3(CCCCC3)C2=O)cc1 | i | i | i
CC1=NCC(C)c2c1[nH]c1ccccc21 (stereo unspecified) | i | i | i
CCOc1c(Cl)cc(C(=O)Nc2ccccc2C(=O)O)cc1Cl | 14µM | i | ?
O=S(=O)(Nc1ccccn1)c1cnc(Cl)c(Br)c1 | i | ? | i
Cc1c(Cc2c(Cl)cccc2Cl)c(=O)ccn1C(C)c1ccccc1 (stereo unspecified) | i | i | i
CC(CC(=O)Nc1cc([N+](=O)[O-])ccc1Cl)c1ccccc1 (stereo unspecified) | i | i | i
COC(=O)c1ccc(/C=N/Nc2nc(N3CCCCC3)nc(N3CCCCC3)n2)cc1 | nt | nt | i
SMILES | HPGD block | PNC inhibitor | ALDH1A1 block
CCn1c(-c2cccc(Cl)c2)n[nH]c1=S | i | ? | ?
CCSCc1nnc(SCC(=O)Nc2cccc(SC)c2)n1C | i | i | 20µM
CC1=N/C(=C\c2ccc([N+](=O)[O-])cc2)C(=O)N1c1ccc(Br)c(C)c1 | i | i | ?
C/C(=C\C=C\c1ccccc1)C(=O)c1c(C)cc(C)[nH]c1=O | nt | nt | i
O=C(CN1CCCC1)Nc1ccccc1Cl | ? | i | i
CCOC(=O)c1c(/N=C/N(C)C)sc(C(=O)OC)c1C | i | i | ?
COC(=O)C1=C(N)Oc2cc(C)n(Cc3cccnc3)c(=O)c2C1c1ccccc1OC (stereo unspecified) | i | -85.9 | ?
CC(=O)c1ccc(N2CCN(C(=O)c3ccc(NC(=O)C4CCCO4)cc3)CC2)cc1 (stereo unspecified) | 25µM | i | i
Clc1ccc(OCc2nn3c(C4CCCCC4)nnc3s2)c(Cl)c1 | 2.8µM | -82 | ?
CCOC(=O)C(=CN(CCc1ccccc1)CC(=O)OC)C(=O)OCC | i | i | i
C/C(CC1CC(COCCC(C)C)OC1=O)=N\NC(N)=S (stereo unspecified) | i | i | i
COc1cccc(S(=O)(=O)Nc2ccc(C(=O)NCc3ccco3)cc2)c1 | ? | i | 28µM
COc1ccc(OCc2ccc(C(=O)O)cc2)cc1 | i | i | i
O=C(NC(NC1CCS(=O)(=O)C1)C(=O)c1cccs1)c1ccccc1 (stereo unspecified) | i | i | i
Cc1ccc(NC(=O)COC(=O)c2cc(C)nc3ccccc23)c([N+](=O)[O-])c1 | nt | i | i
O=C(CSc1nc2ccccc2o1)Nc1cc(C(F)(F)F)ccc1N1CCOCC1 | i | i | i
CC(=O)Nc1ccc(C(=O)CSc2nccc(=O)[nH]2)cc1 | nt | nt | i
CCCc1cc(=O)[nH]c(SCC(=O)C(C)(C)C)n1 | i | i | i
CC(=O)NC(CC(=O)Nc1cccc(S(=O)(=O)N2CCCCC2)c1)c1ccccc1 (stereo unspecified) | i | ? | i
Cc1nc2cc(C(F)(F)F)ccc2n1C | nt | nt | i
CCNC(=O)CN1C(=O)NC(Cc2ccccc2)(Cc2ccccc2)C1=O | nt | nt | i
COC(=O)COc1ccc(S(=O)(=O)NCc2ccco2)cc1Cl | i | -103 | i
